Experimental data as given in PubChem BioAssay AID1233 (SRMLSC, 2008).
Entries with a potency or affinity are not part of this list. The source made the active and inactive calls.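 How the source made its calls: active means a dose-response curve fit returns a half-maximal inhibitory concentration, extrapolated values included; inactive means the fit returns no such concentration.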

Molecular target: HMG-CoA reductase [Enterococcus faecalis] (UniProt Q9FD70)
Experiment: inhibitors of E. faecalis class II HMGR, confirmation, biochemical, Enterococcus faecalis (AID 1233)
Conditions: purified E. faecalis HMGR, NADPH absorbance 340 nm kinetics; series mostly up to 100 µM

outcome, inactive:
C/C(=N\Nc1ccc(C(=O)O)cc1)c1ccc(-n2ccnc2)cc1, COCCn1c(=N)c(C(=O)NCc2ccco2)cc2c(=O)n3cc(C)ccc3nc21, CCC1Oc2ccccc2N(CC(=O)NCc2ccco2)C1=O (centres undefined), O=C(COC(=O)c1ccncc1)Nc1ccccc1, O=[N+]([O-])/C(=C\Nc1ccccc1Cl)S(=O)(=O)c1ccccc1, COc1ccc(C(=O)NCCc2nnc(SCC(=O)Nc3ccccc3F)n2C)cc1, O=C(Nc1cccc(S(=O)(=O)N2CCCCCC2)c1)c1ccc2ccccc2n1, CCOCC(=O)OCC(=O)Nc1cc(OC)c([N+](=O)[O-])cc1C, CC1CN(C(=O)c2ccncc2)CC(C)O1 (centres undefined), O=c1cc(CSc2ccc([N+](=O)[O-])cc2)nc2sccn12, CCOC(=O)C(C(=O)OCC)C1CCS(=O)(=O)C1 (centres undefined), COc1cc(C)nc(Oc2ccc(OCCOc3ccccc3)nn2)n1, CCc1ccc(NC(=O)CN2C(=O)C(=O)N(Cc3ccccc3)C2=O)cc1, O=C(N/N=C/c1ccc(OC(F)F)cc1OC(F)F)c1cccc(S(=O)(=O)N2CCOCC2)c1, O=C(Nc1ccc(Oc2ccccc2)cc1)c1ccc(Cn2c(=O)[nH]c3ccsc3c2=O)cc1, CC(=O)Nc1ccc(C(=O)CSc2nnc(Cc3ccccc3)o2)cc1, N#CC(=C1CCCC1)c1nc(-c2ccc(Cl)cc2)cs1, O=C(CCc1ccccc1)Nc1ncc2c(n1)CCCC2=O, CC1CCCN(C(=O)C2CCN(CC(C)c3ccccc3)CC2)C1 (centres undefined)
